{"source": "PubChem BioAssay (EPA / NIEHS)", "note": "Some compounds were tested as several samples or in several runs, with calls that do not always agree. Active and inactive are the calls of the source. How the source made its calls: active means hit-call score of the fitted dose curve at least 0.9, where 1 is the maximum; inactive means score below 0.9.", "data": [{"experiment": "CCTE_Mundy_HCI_hNP1_Casp3_7: CCTE's Caspase-Glo 3/7 Assay in human neuroprogenitor cells for Apoptosis, Mundy Lab (AID 2284240)", "procedure": "CCTE_Mundy_HCI_hNP1_Casp3_7 is a multiplexed, cell-based-readout assay that uses neural stem cells derived from a neuroepithelial cell lineage of WA09 embryonic cells with measurements taken at […] after chemical dosing in a microplate: 96-well plate.CCTE_Mundy_HCI_hNP1_Casp3_7 is one component of the CCTE_Mundy_HCI_hNP1_Casp3_7 assay. It measures apoptosis related to caspase activation using Luminescent Reporter.Data from the assay component CCTE_Mundy_HCI_hNP1_Casp3_7 was analyzed at the endpoint CCTE_Mundy_HCI_hNP1_Casp3_7_gain in the positive analysis fitting direction relative to DMSO as the negative control and baseline of activity. Using a type of viability reporter, gain -of-signal activity can be used to understand viability effects.\nHuman neural progenitor cells (hNP1) were obtained as cryopreserved cells from ArunA Biomedical, Athens Georgia. Cells are plated on pre-coated poly-L-ornithine/laminin clear bottom and opaque 96 well plates (day 0). Plates are placed in a 37 °C, 5% CO2 incubator for 40 to 44 hours at which time plates are removed from the incubator and 10 uL of a freshly made chemical solution is added to each well. Apoptosis was measured based on detection of activated caspase-3/7 using the Caspase-Glo 3/7 assay kit (Promega). Twenty-four hours after chemical treatment, 50ul of Caspase-Glo 3/7 assay buffer was added to each well and the plate incubated for 30min at room temperature. Luminescence was then recorded in each well using a FLUOstar Optima plate reader.", "values": [{"compound": "O=C(Nc1ccccc1-c1ccc(Cl)cc1)c1cccnc1Cl", "outcome": "inactive"}, {"compound": "CCNC(=O)NC(=O)C(C#N)=NOC", "outcome": "inactive"}, {"compound": "CC1(C)C(C=C(Cl)Cl)C1C(=O)OC(C#N)c1cccc(Oc2ccccc2)c1", "note": "(centres undefined)", "outcome": "inactive"}, {"compound": "N#CN=C1SCCN1Cc1ccc(Cl)nc1", "outcome": "inactive"}, {"compound": "CCN(CC)c1nc(C)cc(OP(=S)(OC)OC)n1", "AC50": "75.1 µM (active)"}, {"compound": "CCSC(=O)N1CCCCCC1", "outcome": "inactive"}, {"compound": "CCOP(=O)(OCC)Oc1nc(Cl)c(Cl)cc1Cl", "outcome": "inactive", "AC50": "50 µM (active)"}, {"compound": "COP(=O)(OC)O/C(C)=C/C(=O)N(C)C", "outcome": "inactive"}, {"compound": "Cc1c(COC(=O)[C@@H]2[C@H](/C=C(\\Cl)C(F)(F)F)C2(C)C)cccc1-c1ccccc1", "AC50": "10.3 µM (active)"}, {"compound": "CS(=O)(=O)c1ccc(C(=O)C2C(=O)CCCC2=O)c([N+](=O)[O-])c1", "outcome": "inactive"}, {"compound": "CS(=O)(=O)c1cc(C(F)(F)F)ccc1C(=O)c1cnoc1C1CC1", "outcome": "inactive"}, {"compound": "COP(=S)(OC)SCn1nnc2ccccc2c1=O", "outcome": "inactive"}, {"compound": "CN/C(=N\\[N+](=O)[O-])NCc1cnc(Cl)s1", "outcome": "inactive"}, {"compound": "CNC(=O)Oc1cccc2ccccc12", "outcome": "inactive"}, {"compound": "CO/N=C(/C1=NOCCO1)c1ccccc1Oc1ncnc(Oc2ccccc2Cl)c1F", "AC50": "90 µM (active)"}, {"compound": "CC(C)(C)C(=O)C(Oc1ccc(Cl)cc1)n1cncn1", "note": "(centres undefined)", "outcome": "inactive"}, {"compound": "COC(=O)N(C(=O)N1CO[C@@]2(C(=O)OC)Cc3cc(Cl)ccc3C2=N1)c1ccc(OC(F)(F)F)cc1", "outcome": "inactive"}, {"compound": "C=C(C)CN(CC)c1c([N+](=O)[O-])cc(C(F)(F)F)cc1[N+](=O)[O-]", "AC50": "77.5 µM (active)"}]}]}
